Pf growth 96h – Primary qHTS for delayed death inhibitors of the malarial parasite plastid, 96 hour incubation; P. falciparum luciferase reporter growth, 96 h; Potency, µM (highest dose often 28.7 µM), for the others: top-dose activity change, negative = inhibition, usual class: inhibitors; actives 6.9% (n = 320,000); active means well fitted inhibition curve with a large enough effect; inconclusive means small, poorly fitted or top-dose-only effect, or another doubt; inactive means no such curve, though single readings can be large or run the other way; further: potency means the concentration at half of the fitted maximal effect; on the % scale 0 is the no-effect control and ±100 the full control effect
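P. falciparum expressing integrated firefly luciferase, in erythrocytes at 2% hematocrit, 0.05% parasitemia, incubated with compounds 96 h at 37 C, 5% CO2. Growth inhibition read as loss of luminescence; two-generation exposure targets delayed-death apicoplast inhibitors.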
NS1 inh – qHTS Assay for Inhibitors of Influenza NS1 Protein Function; Potency, µM (titrated, usually from 46.1 µM), for the others: top-dose activity, positive = more growth; actives 0.4% (n = 270,000); AID 2326, 2010; further: potency means the concentration at half of the fitted maximal effect; actives are rising curves; nearly all actives have a fitted effect of over 50% in size
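In this qHTS, NS1 from influenza A is expressed in budding yeast, where it slows growth. Cells are switched from glucose to 2% galactose medium (pH 6.0, -URA), treated with compound, and growth recovery is read at OD600.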
Pf growth 48h – Primary qHTS for delayed death inhibitors of the malarial parasite plastid, 48 hour incubation; AID 504832, 2011; Potency, µM (highest dose often 28.7 µM), without a hit: at the highest dose activity change, negative = inhibition, most hits filed as inhibitors; P. falciparum luciferase growth in erythrocytes, 48 h; actives 5.9% (n = 310,000); active means well fitted inhibition curve with a large enough effect; inconclusive means small, poorly fitted or top-dose-only effect, or another doubt; inactive means no such curve, though single readings can be large or run the other way; further: potency means the concentration at half of the fitted maximal effect; on the % scale 0 is the no-effect control and ±100 the full control effect
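Compounds are pin-transferred into medium, infected erythrocytes (2% hematocrit, 0.1% parasitemia final) are added, and plates sit one parasite generation at 37 C in 5% CO2. Detection reagent is then added and luminescence measured.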
CHX counter-1 – Cycloheximide Counterscreen for Small Molecule Inhibitors of Shiga Toxin; cell reporter, cycloheximide protein synthesis inhibition counterscreen; max response, %; actives 12% (n = 300,000); AID 2314, 2010; in the data active means max response mostly above about 13%, no sharp cut-off; inactive means mostly below about 14%; further: read at 38.3 µM for the half of the compounds with a filed dose; 0% is about no effect
Shiga inhibitor – A qHTS for Small Molecule Inhibitors of Shiga Toxin; Vero cells, Shiga toxin protein synthesis inhibition reporter; inhibition, % at 38.7 µM; actives 9.2% (n = 290,000); in the data active means inhibition mostly above about 28%, no sharp cut-off; inactive means mostly below about 43%; further: 0% is about no effect
CHX counter-2 – Cycloheximide Counterscreen for Small Molecule Inhibitors of Shiga Toxin (Confirmatory). Cycloheximide counterscreen, protein synthesis reporter, Shiga toxin assay. Potency, µM (series often up to 38.3 µM), for the others: top-dose activity (activation), usual class: activators. AID 2318, 2010. actives 3% (n = 510). shares compounds with Shiga inhibitor; further: potency means the concentration at half of the fitted maximal effect; 0% is about no effect
Numbers without * were called inactive; i = inactive; ? = inconclusive; . = no result given. Sampled rows, rich in hits. Any-hit rate of the full collection: about 21%. Unless noted, the call rests on the fitted dose curve.

SMILES	Pf growth 96h	NS1 inh	Pf growth 48h	CHX counter-1	Shiga inhibitor	CHX counter-2
CC(C)c1ccc(NC(=O)N2CCCC2C(=O)Nc2ccc(-n3cnnn3)cc2)cc1 (configuration not stated)	7.7%	-2.6%	11.9%	14.4	28.8*	2.1%
COc1ccccc1C(=O)NNC(=O)c1ccc2ccccc2c1	51.6%	-10.2%	46.7%	1.2	.	-0.7%
Cc1ccc(CNC(=O)C2CCN(S(=O)(=O)c3cccs3)CC2)o1	86.6%	4.2%	?	-1.5	-6.2	.
COc1ccc2oc(C(=O)OCC(=O)N3CCCC(C)C3)c(C)c2c1 (configuration not stated)	4.3%	.	13.7%	.	.	.
Cc1ccc(C(=O)NNS(=O)(=O)c2ccc(F)cc2)cc1	4.8%	?	0.0%	6.6	21.0	.
CCOc1ccc(S(=O)(=O)Nc2ccc3c(c2)n(C)c(=O)n3C)cc1	22.6%	4.2%	-18.3%	-3.1	91.7*	-1.1%
O=c1c(-c2ccc(O)cc2)coc2cc(O[C@@H]3O[C@H](CO)[C@H](O)[C@H](O)[C@H]3O)ccc12	.	.	.	10.9	48.9*	3.3%
CC1(C)Cc2ccccc2-c2nnc(SCC(=O)Nc3nc4ccccc4s3)n21	-1.0%	-24.1%	?	-4.6	3.4	.
COc1ccc(C(=O)NC2CCN(CC(=O)Nc3cccc(OC)c3)CC2)cc1	?	20.4%	?	-1.8	.	.
COc1ccc(-c2nnc3sc(-c4ccccc4OC)nn23)cc1	-8.6%	6.7%	-10.9%	1.4	86.7*	-2.4%
O=C(NCC(=O)N1CCN(c2ccccn2)CC1)c1ccc(Br)o1	9.7%	-6.3%	14.0%	9.5	35.8*	-2.9%
O=C(c1ccc([N+](=O)[O-])cc1)N1CCc2ccccc2C1	-28.1%	-15.4%	-9.6%	1.2	26.3*	1.4%
O=C(c1noc2c1CCCC2)N1CCCC(N2CCN(c3ccccc3F)CC2)C1 (configuration not stated)	?	-0.5%	?	1.3	3.4	.
CCOc1ccccc1/C=N/NC(=O)c1ccc(Cn2cc([N+](=O)[O-])cn2)o1	16.3%	11.3%	14.5%	-1.6	-6.1	.
CC(=O)Nc1ccc(N2N=C(C)C(N=Nc3ccccc3)C2=O)cc1 (configuration not stated)	26.0%	-4.5%	14.9%	-2.2	53.0*	?
O=C(CCn1cnnn1)Nc1ccccc1	43.4%	.	13.6%	8.8	21.9*	-3.3%
O=C(/C=C/c1ccc(Cl)cc1)N1CCN(Cc2ccccc2)CC1	?	-11.5%	.	9.2	25.1*	3.0%
C/C(CC(=O)Nc1ccc2c(c1)OCCO2)=N\NC(=O)COc1ccccc1	?	-0.6%	41.7%	10.1	14.5	.
O=C(Nc1ccccc1)c1ccc(S(=O)(=O)N2CCOCC2)cc1	.	-1.7%	2.6%	5.1	53.2*	3.7%
CCC(C)(NC=O)C(=O)Nc1c(C)cccc1C (configuration not stated)	-3.5%	3.4%	11.0%	-1.9	-8.9	.
CCOC(=O)CCC(=O)Nc1ccc(S(=O)(=O)Nc2cc(OC)nc(OC)n2)cc1	9.1%	-4.2%	0.0%	-4.1	-20.5	.
COc1ccc(C(=O)Cn2c(Cl)nc3c2c(=O)n(C)c(=O)n3C)cc1	7.3%	1.4%	4.5%	0.8	-3.8	.
COc1cccc(-c2csc(N3CCN(C(=O)Nc4ccc(F)cc4)CC3)n2)c1	3.5%	?	?	5.4	33.7*	0.1%
Cc1c(C(C)(C(=O)O)c2c(C)n(C)c3ccccc23)c2ccccc2n1C	-0.2%	?	?	-2.8	1.0	.
Cc1ccc2c(Cl)cc(Cl)c(OCC(=O)NCc3ccco3)c2n1	?	8.9%	.	5.9	8.5	.
CC(=O)NC1C(=O)N=C(SCC(=O)Nc2cccc(Cl)c2)NC1=O (configuration not stated)	?	.	17.0%	2.3	11.2	.
CSc1nc2ccc(N3C(=O)C4CCCCC4C3=O)cc2s1 (configuration not stated)	35.7%	-1.5%	48.2%	-3.4	38.3*	?
Cc1ccc(CN(c2ccc(C(=O)Nc3ccc4c(c3)OCO4)cc2)S(C)(=O)=O)cc1	-9.4%	6.3%	.	11.6	17.2	.

Bioassay records (PubChem)
